Whole data set: some 18,000 sequences, median “log2 normalized intensity” near 0.36, cut for the highest 2% near 7.3. The sample holds the highest values, similar sequences and a random draw of the others, so the mix is not that of the screen.

In this test the target is T1, HNF4alpha8 (COS-7 nuclear extract) (Homo sapiens, UniProt P41235-5 1-452).
T1 sequence: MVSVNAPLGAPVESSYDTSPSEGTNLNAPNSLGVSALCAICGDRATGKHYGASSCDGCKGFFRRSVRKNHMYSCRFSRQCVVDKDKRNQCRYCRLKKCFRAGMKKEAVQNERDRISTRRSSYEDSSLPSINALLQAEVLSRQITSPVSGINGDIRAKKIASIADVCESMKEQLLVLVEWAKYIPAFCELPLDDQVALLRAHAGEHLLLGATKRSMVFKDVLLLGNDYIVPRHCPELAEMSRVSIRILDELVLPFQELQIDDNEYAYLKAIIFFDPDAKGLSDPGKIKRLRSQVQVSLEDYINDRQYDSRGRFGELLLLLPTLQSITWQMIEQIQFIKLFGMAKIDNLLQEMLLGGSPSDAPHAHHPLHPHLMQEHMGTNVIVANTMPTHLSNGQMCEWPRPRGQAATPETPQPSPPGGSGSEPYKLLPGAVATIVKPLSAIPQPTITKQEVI
The test can be described thus: protein-binding microarray; COS-7 nuclear extract on double-stranded Agilent 4x180k PBM; binding buffer, salt, pH and temperature not given in the material; high values mean tight binding. The note with it: chain copies: 2; label: 3' end of strand 1 on the slide; dsDNA, one strand shown. Put shortly: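 Binding signal is the background-corrected, normalized gProcessedSignal calculated by Agilent software. It was measured by applying nuclear extracts of COS-7 cells transiently transfected with a human HNF4α isoform expression vector to a custom Agilent SurePrint G3 4x180k array of ~44,000 double-stranded ~60-nt test sequences in quadruplicate, then imaging bound HNF4α on an Agilent G2565CA scanner at 2-µm resolution.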
“AGTGCACCTTAATAAGCACATTCCTTTCCCGCCTAGGGAGATTAGAGTATCGGTCGA”: the binding signal was -0.98 log2 normalized intensity.
In the case of “TTTTCCACCCTCCCCTCCCCCTCCTCCCCTGCCTAGGGAGATTAGAGTATCGGTCGA” it was 7.22 log2 normalized intensity; in that of “ATAGCTGCCTGTGTGTTCTGCTATTCATTAGCCTAGGGAGATTAGAGTATCGGTCGA”, 0.562 log2 normalized intensity.
With “CTTTATACCTGTACGTTACTCTGTACCTCGGCCTAGGGAGATTAGAGTATCGGTCGA”, the binding signal is 1.8 log2 normalized intensity.
To “TGTTCTTTACTTCCTTTTGTTCCTGCTCTAGCCTAGGGAGATTAGAGTATCGGTCGA” belongs 1.67 log2 normalized intensity.
For the sequence “GTAGGGCAGAGGCCAGTTTGATCACAAGACGCCTAGGGAGATTAGAGTATCGGTCGA”, the binding signal is -0.285 log2 normalized intensity.
In the case of “AAAAAGTCCCTGGTCCCATAGGAAAGTGAGGCCTAGGGAGATTAGAGTATCGGTCGA” it was -0.813 log2 normalized intensity; in that of “CTCATTCCTATTCGGTGCTGACCTTTGTTCGCCTAGGGAGATTAGAGTATCGGTCGA”, 8.62 log2 normalized intensity; in that of “GGTTGGCACGCTTAGGGAACAAAGGTCAGTGCCTAGGGAGATTAGAGTATCGGTCGA”, 7.22 log2 normalized intensity.
“AATTCATCTCTAAGCTACTGAAAATGACCTGCCTAGGGAGATTAGAGTATCGGTCGA”: the binding signal is 3.88 log2 normalized intensity.
In the case of “AGATCATCCTGCAGTTCCTGATCTTTGACCGCCTAGGGAGATTAGAGTATCGGTCGA” it was 7.84 log2 normalized intensity; in that of “CCATCAGTGGACTTTGACCTTGTTTTCAATGCCTAGGGAGATTAGAGTATCGGTCGA”, 9.54 log2 normalized intensity; in that of “CTCCCCCACGACAGAATTGACTCTTCGTTTGCCTAGGGAGATTAGAGTATCGGTCGA”, 2.63 log2 normalized intensity.
Turning to “GTAGTGGGGAGGGCATGGACTTTGGAATTAGCCTAGGGAGATTAGAGTATCGGTCGA”, the binding signal amounted to 8.06 log2 normalized intensity.
To “GCAGAAGGTGTTTCAGATGGACCAAAGGTCGCCTAGGGAGATTAGAGTATCGGTCGA” belongs 6.13 log2 normalized intensity.
As to “AGTCTGCTCAAGTCTTTTAGAATGTGGATGGCCTAGGGAGATTAGAGTATCGGTCGA”, the binding signal worked out at 1.71 log2 normalized intensity.
“ACTACATTTCCAAGACCTCTTTGCGGATAGGCCTAGGGAGATTAGAGTATCGGTCGA”: the binding signal came out at -0.337 log2 normalized intensity.
In the case of “CTTGTGTAATAACGAGACCTTAGCCCTGAAGCCTAGGGAGATTAGAGTATCGGTCGA” it was -0.451 log2 normalized intensity; in that of “CCCCCGCAACTATTTATGAGTCTTGGGAATGCCTAGGGAGATTAGAGTATCGGTCGA”, 0.709 log2 normalized intensity.
In the case of “TGGACTGTTCAAGACCAAAGGTCATGGCAAGCCTAGGGAGATTAGAGTATCGGTCGA” it was 5.58 log2 normalized intensity.
For the sequence “AACTCTCAGTTTGGCTCTTATGTCCCTCCTGCCTAGGGAGATTAGAGTATCGGTCGA”, the binding signal worked out at 0.947 log2 normalized intensity.
In the case of “AGGCTGGGGCCCCATCGACCTTTGCTCCCGGCCTAGGGAGATTAGAGTATCGGTCGA” it was 10.5 log2 normalized intensity; in that of “GCACATGGCATGATCCCTGACTCATAGCTCGCCTAGGGAGATTAGAGTATCGGTCGA”, -0.946 log2 normalized intensity; in that of “ATGTGGTCAAAACTTTGTTTGAGTTCCAAAGCCTAGGGAGATTAGAGTATCGGTCGA”, 1.01 log2 normalized intensity.
As for “TGGACAACTGTACTTTGGACTGGGGACCTGGCCTAGGGAGATTAGAGTATCGGTCGA”, the binding signal was determined as 6.02 log2 normalized intensity.
Regarding “TGGCTGGCGGCTAGTGTACAGGTGACCTTTGCCTAGGGAGATTAGAGTATCGGTCGA”, the binding signal turned out to be 7.84 log2 normalized intensity.
To “CCCTGCAATTTGATTTGTATGATCTTGGGTGCCTAGGGAGATTAGAGTATCGGTCGA” belongs 1.73 log2 normalized intensity.
For the sequence “CCCCTCCCCCAAGGCATGGGACCTTTGCCCGCCTAGGGAGATTAGAGTATCGGTCGA”, the binding signal stood at 7.34 log2 normalized intensity.
With “ATCCTTCTTGACCAGGCAAGCTTGACCTTTGCCTAGGGAGATTAGAGTATCGGTCGA”, the binding signal amounted to 7.77 log2 normalized intensity.
In the case of “GTGCTCCTCCCCATCTCAGCCTCTCAGGTCGCCTAGGGAGATTAGAGTATCGGTCGA”, the binding signal amounted to 1.84 log2 normalized intensity.
On to “CTTCCATATAACCCTTGAACCTTCTTCTTGGCCTAGGGAGATTAGAGTATCGGTCGA”, for which the binding signal came out at 4.81 log2 normalized intensity.
For the sequence “CATTCACATGACCTTTGTCCGTTCCTGCCTGCCTAGGGAGATTAGAGTATCGGTCGA”, the binding signal is 6.63 log2 normalized intensity.
To “TGCACATTCCCTCCAGCAGGGGATGCCCTTGCCTAGGGAGATTAGAGTATCGGTCGA” belongs 2.84 log2 normalized intensity; to “TCTTTCAAGATAACAAGGCAAACTTTATCAGCCTAGGGAGATTAGAGTATCGGTCGA”, -0.554 log2 normalized intensity.
In the case of “GTTCAATGCTTCAGTGAGCCTTGACCTTCAGCCTAGGGAGATTAGAGTATCGGTCGA” it was 4.83 log2 normalized intensity; in that of “TCTTTTCTAAGACATAACACAGGTGACCTTGCCTAGGGAGATTAGAGTATCGGTCGA”, 4.48 log2 normalized intensity; in that of “GGCTAGACTTTAACCCCCTTGTCTTCCTCAGCCTAGGGAGATTAGAGTATCGGTCGA”, 4.16 log2 normalized intensity.
Take “CTGTACCCTATGCACCCCACAGTGCTGTTTGCCTAGGGAGATTAGAGTATCGGTCGA”: the binding signal was 1.71 log2 normalized intensity.
Take “ATGTCAGGAGCCCCACTGTAGTAAGGGAGTGCCTAGGGAGATTAGAGTATCGGTCGA”: the binding signal was -0.892 log2 normalized intensity.
In the case of “CTTCACCTCCCCTAGACTTACTATTATGCCGCCTAGGGAGATTAGAGTATCGGTCGA” it was 1.86 log2 normalized intensity; in that of “ACCAGCAATTTTCAGGGTTAAAAGTTCTGCGCCTAGGGAGATTAGAGTATCGGTCGA”, 1.05 log2 normalized intensity.
To “CTTTTCTGCTTTTGGAATTTGACCTCATTTGCCTAGGGAGATTAGAGTATCGGTCGA” belongs 7.55 log2 normalized intensity.
Regarding “ATGCACGTGCTCCAGGAGGGGAGGAGGGTCGCCTAGGGAGATTAGAGTATCGGTCGA”, the binding signal came to 3.4 log2 normalized intensity.

For the origin of these results see PMC10726135, “HNF4α isoforms regulate the circadian balance between carbohydrate and lipid metabolism in the liver”.
